Data as given in the supplement of paper PMC10849652.
Targets with a hit are over-represented here; the source holds about 7,900 in all. About 0.6% of all pairs of compound and target were hits. A number with no mark means an inactive call.

Assays:
Assay in all cases: log2 fold change, soluble protein after heating vs DMSO (PISA); higher = thermal stabilisation; K562 cells, 10 uM, 30 min; active = over 0.2 and 3.5 SD of the protein, either way, in both replicates (recomputed)
erlotinib = compound: C#Cc1cccc(Nc2ncnc3cc(OCCOC)c(OCCOC)cc23)c1 [erlotinib]
In short: (§1)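 Thermal stability values are relative to control samples and come from duplicates. They are expressed as log2 fold changes. For measurement, K562 cells (2×10^6 cells/mL) received 10 μM compound for 30 min, and aliquots were heated for 3 min over 48°C-58°C, pooled, and extracted at 4°C in PBS with 0.5% NP-40. Soluble protein, the supernatant after 21,000xg for 90 min, was quantified by TMTpro 16plex LC-MS/MS with equalised channel sums.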

[1] = compound: C/C(=N\NC(=O)C1=CC(=CC=C1)S(=O)(=O)N2CCOCC2)/C3=C(C=CC(=C3)Cl)O
In short: as §1

[2] = compound: C1=CC(=C(C=C1Cl)C2=NC3=NC=CN=C3C(=N2)NC4=CC=NC=C4)F
In short: as §1

[3] = compound: C1=CC(=CC=C1C2=NC3=C(N2)C=C(C=C3)C(=O)N)OC4=CC=C(C=C4)Cl
In short: as §1

[4] = compound: C1=CC2=C(C=CC(=C2)/C=C\3/C(=O)NC(=NCC4=CC=CS4)S3)N=C1
In short: as §1

[5] = compound: C1=CC2=NC=CN=C2C=C1/C=C/3\C(=O)NC(=O)S3
In short: as §1

[6] = compound: C1=CC=C(C=C1)C2=NC(=C(N2)C3=CC=NC=C3)C4=CC(=C(C=C4)Cl)O
In short: as §1

[7] = compound: C1=CC=C2C(=C1)C3=NNC4=CC=CC(=C43)C2=O
In short: as §1

[8] = compound: C1CCN(C1)C(=O)NC2=CC=CC(=C2)NC3=NC=C(C(=N3)NCCC4=CN=CN4)Br
In short: as §1

[9] = compound: C1CN(CCC1(CC2=CC=C(C=C2)Cl)N)C3=NC=NC4=C3C=CN4
In short: as §1

IRAK-1-4 Inhibitor I = compound: C1COCCN1CCN2C3=CC=CC=C3N=C2NC(=O)C4=CC(=CC=C4)[N+](=O)[O-] [IRAK-1-4 Inhibitor I]
In short: as §1

ibrutinib = compound: C=CC(=O)N1CCC[C@@H](n2nc(-c3ccc(Oc4ccccc4)cc3)c3c(N)ncnc32)C1 [ibrutinib]
In short: as §1

[10] = compound: CC(=O)c1cnc2ccc(-c3cc(Cl)c(O)c(Cl)c3)nc2c1N[C@H]1CC[C@H](CN(C)C)CC1
In short: as §1

ralimetinib = compound: CC(C)(C)Cn1c(N)nc2ccc(-c3[nH]c(C(C)(C)C)nc3-c3ccc(F)cc3)nc21 [ralimetinib]
In short: as §1

[11] = compound: CC(C)(O)CC(=O)NCCn1ccc2ncnc(Nc3ccc(Oc4cccc(C(F)(F)F)c4)c(Cl)c3)c21
In short: as §1

[12] = compound: CC(C)C1=C2N=C(C=C(N2N=C1)NCC3=CC=CC=C3)NCCCCCCN
In short: as §1

[13] = compound: CC(C)C[C@@H](C=O)NC(=O)[C@H](CC(C)C)NC(=O)[C@H](CC(C)C)NC(=O)OCc1ccccc1
In short: as §1

pinometostat = compound: CC(C)N(C[C@H]1O[C@@H](n2cnc3c(N)ncnc32)[C@H](O)[C@@H]1O)[C@H]1C[C@@H](CCc2nc3cc(C(C)(C)C)ccc3[nH]2)C1 [pinometostat]
In short: as §1

[14] = compound: CC1=C(C(CC(=O)N1)C2=CC=C(C=C2)C(F)(F)F)C(=O)NC3=C(C=C4C(=C3)C=NN4)F
In short: as §1

[15] = compound: CC1=C(C2=C(C=C1)C(=O)C3=CC=CC=C3N2CCCN)C
In short: as §1

UniProt P05455, sequence (P05455 whole entry, looked up): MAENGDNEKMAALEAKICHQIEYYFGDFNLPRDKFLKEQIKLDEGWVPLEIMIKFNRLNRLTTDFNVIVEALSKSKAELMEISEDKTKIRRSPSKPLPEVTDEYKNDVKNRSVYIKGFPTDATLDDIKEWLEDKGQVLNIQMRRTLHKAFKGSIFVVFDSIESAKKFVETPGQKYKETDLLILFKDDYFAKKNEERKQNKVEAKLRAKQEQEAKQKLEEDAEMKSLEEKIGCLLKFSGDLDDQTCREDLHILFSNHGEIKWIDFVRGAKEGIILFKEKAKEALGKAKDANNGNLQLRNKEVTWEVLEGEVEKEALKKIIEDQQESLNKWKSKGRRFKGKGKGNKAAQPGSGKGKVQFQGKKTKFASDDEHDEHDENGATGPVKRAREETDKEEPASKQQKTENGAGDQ
UniProt P62318, sequence (P62318 whole entry, looked up): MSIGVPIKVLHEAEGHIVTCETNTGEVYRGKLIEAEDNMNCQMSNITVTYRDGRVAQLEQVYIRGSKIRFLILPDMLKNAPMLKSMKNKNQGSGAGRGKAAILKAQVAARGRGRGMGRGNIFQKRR
UniProt Q4KMP7, sequence (Q4KMP7 whole entry, looked up): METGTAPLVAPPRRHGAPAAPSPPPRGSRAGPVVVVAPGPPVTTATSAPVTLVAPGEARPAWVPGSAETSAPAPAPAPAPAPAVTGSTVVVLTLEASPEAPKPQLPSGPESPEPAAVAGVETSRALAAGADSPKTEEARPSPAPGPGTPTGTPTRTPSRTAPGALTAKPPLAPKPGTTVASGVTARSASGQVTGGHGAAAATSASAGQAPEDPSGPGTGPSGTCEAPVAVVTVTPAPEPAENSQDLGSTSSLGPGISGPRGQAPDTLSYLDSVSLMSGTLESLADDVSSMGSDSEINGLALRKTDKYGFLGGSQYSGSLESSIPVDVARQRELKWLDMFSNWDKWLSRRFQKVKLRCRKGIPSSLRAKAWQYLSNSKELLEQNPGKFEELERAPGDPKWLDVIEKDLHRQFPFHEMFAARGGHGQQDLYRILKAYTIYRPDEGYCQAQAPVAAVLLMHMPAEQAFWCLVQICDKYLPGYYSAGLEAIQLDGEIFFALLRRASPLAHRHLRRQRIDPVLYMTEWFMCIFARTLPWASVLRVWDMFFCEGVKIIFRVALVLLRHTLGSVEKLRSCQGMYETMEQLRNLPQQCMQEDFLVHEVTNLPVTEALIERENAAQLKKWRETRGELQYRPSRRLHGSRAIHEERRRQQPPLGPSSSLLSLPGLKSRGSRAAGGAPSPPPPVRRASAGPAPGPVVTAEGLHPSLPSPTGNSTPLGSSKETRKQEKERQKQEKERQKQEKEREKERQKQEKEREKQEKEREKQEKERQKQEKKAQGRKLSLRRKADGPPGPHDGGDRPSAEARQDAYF
UniProt O95926, sequence (O95926 whole entry, looked up): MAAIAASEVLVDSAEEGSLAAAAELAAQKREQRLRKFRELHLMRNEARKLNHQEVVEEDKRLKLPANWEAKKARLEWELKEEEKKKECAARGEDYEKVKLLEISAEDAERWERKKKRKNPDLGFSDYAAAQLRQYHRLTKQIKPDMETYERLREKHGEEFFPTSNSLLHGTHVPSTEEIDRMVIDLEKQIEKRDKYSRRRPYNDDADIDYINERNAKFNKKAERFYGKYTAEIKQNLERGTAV
UniProt P50225, sequence (P50225 whole entry, looked up): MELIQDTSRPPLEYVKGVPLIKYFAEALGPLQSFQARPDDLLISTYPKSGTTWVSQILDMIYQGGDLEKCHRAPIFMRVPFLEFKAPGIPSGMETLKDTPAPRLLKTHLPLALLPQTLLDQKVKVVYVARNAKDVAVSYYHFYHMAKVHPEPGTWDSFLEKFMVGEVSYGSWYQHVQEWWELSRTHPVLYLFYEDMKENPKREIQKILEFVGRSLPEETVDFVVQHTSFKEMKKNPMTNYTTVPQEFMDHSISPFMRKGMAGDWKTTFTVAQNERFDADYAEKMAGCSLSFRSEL
UniProt Q86VD7, sequence (Q86VD7 whole entry, looked up): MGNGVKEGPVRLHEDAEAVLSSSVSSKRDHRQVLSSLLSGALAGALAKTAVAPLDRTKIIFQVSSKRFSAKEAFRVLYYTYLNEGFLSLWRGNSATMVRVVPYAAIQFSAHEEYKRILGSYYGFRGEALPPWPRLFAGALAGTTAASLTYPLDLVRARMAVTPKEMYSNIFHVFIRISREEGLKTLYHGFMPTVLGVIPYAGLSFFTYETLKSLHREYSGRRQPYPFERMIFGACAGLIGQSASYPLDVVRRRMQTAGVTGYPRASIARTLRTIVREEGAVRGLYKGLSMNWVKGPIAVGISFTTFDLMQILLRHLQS
UniProt P42226, sequence (P42226 whole entry, looked up): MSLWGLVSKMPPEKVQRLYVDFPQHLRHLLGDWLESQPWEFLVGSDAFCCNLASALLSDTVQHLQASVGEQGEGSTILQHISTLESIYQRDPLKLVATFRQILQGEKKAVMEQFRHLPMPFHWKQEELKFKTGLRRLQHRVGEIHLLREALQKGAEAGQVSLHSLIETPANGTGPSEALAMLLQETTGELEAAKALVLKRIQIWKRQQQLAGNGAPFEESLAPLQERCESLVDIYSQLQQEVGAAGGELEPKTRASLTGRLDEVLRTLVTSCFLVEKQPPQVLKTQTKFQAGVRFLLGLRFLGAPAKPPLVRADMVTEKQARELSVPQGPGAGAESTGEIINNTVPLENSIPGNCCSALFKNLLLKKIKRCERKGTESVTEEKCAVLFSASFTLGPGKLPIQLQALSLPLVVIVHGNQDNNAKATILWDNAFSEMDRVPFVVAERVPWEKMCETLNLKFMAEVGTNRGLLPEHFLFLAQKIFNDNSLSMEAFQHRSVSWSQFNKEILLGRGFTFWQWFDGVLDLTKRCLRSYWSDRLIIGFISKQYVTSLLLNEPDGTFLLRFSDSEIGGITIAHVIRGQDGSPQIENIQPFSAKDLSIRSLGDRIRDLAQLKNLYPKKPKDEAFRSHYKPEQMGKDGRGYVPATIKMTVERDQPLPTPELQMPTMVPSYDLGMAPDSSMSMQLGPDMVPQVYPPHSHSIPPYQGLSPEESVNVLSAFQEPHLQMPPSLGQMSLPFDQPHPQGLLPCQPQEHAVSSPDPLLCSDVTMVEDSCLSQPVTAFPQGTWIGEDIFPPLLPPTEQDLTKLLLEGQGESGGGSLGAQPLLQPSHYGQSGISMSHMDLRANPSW
UniProt O60749, sequence (O60749 whole entry, looked up): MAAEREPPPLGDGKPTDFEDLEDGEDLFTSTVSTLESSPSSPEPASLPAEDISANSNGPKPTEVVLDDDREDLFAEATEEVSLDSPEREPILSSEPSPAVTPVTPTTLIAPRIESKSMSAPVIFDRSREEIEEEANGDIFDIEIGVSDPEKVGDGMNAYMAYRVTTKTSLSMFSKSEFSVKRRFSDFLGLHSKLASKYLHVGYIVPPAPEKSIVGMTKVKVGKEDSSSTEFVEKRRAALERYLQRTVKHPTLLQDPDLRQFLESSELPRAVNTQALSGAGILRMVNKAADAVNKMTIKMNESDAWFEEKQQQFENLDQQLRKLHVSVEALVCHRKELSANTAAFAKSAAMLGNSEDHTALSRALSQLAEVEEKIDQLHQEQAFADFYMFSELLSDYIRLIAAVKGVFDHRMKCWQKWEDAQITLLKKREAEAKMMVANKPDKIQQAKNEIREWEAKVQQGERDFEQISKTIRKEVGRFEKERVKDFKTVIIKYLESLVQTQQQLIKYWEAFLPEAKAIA
UniProt Q96DI7, sequence (Q96DI7 whole entry, looked up): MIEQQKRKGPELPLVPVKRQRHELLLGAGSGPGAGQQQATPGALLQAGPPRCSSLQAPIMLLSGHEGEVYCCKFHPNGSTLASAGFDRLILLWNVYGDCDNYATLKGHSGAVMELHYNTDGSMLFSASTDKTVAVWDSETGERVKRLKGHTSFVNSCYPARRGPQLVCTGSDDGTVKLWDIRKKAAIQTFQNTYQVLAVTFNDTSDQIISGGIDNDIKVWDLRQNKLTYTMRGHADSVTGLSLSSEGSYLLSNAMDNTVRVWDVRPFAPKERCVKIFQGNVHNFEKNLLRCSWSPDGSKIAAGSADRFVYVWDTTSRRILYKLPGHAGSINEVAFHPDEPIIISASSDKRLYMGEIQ
UniProt Q05519, sequence (Q05519 whole entry, looked up): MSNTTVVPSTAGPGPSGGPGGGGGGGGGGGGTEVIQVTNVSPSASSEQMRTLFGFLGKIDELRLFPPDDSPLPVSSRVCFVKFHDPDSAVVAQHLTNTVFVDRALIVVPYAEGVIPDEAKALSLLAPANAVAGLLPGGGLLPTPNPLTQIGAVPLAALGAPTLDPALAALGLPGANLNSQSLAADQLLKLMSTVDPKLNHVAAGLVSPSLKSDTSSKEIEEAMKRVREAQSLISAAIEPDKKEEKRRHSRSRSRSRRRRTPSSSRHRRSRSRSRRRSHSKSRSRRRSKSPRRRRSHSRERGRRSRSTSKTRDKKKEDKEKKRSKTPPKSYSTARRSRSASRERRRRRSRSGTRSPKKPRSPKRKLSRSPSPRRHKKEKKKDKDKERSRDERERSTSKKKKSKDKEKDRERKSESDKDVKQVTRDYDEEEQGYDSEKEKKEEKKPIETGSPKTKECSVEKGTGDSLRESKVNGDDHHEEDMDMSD

Row | Target | log2 fold change (erlotinib) | log2 fold change [1] | log2 fold change [2] | log2 fold change [3] | log2 fold change [4] | log2 fold change [5] | log2 fold change [6] | log2 fold change [7] | log2 fold change [8] | log2 fold change [9] | log2 fold change (IRAK-1-4 Inhibitor I) | log2 fold change (ibrutinib) | log2 fold change [10] | log2 fold change (ralimetinib) | log2 fold change [11] | log2 fold change [12] | log2 fold change [13] | log2 fold change (pinometostat) | log2 fold change [14] | log2 fold change [15]
1 | SMARCAD1 isoform 2 (UniProt Q9H4L7) | 0.089 | 0.052 | 0.071 | 0.007 | 0.05 | -0.026 | 0.025 | 0.022 | -0.02 | -0.052 | -0.031 | -0.016 | 0.014 | -0.009 | -0.201 | -0.2 | 0.029 | -0.003 | -0.007 | 0.144
2 | SNRNP40 (UniProt Q96DI7) | -0.048 | -0.012 | -0.111 | 0.037 | -0.007 | 0.049 | -0.024 | -0.005 | 0 | 0.008 | -0.016 | 0.045 | 0.068 | -0.026 | 0.086 | 0.177 | 0.038 | -0.019 | -0.1 | 1.03 (active)
3 | SNX2 (UniProt O60749) | 0.043 | 0.075 | 0.002 | 0.041 | 0.067 | -0.059 | -0.057 | -0.049 | 0.006 | -0.013 | 0.058 | 0.043 | -0.135 | -0.014 | -0.154 | -0.189 | 0.079 | 0.016 | 0.019 | 0.03
4 | STARD9 (UniProt Q9P2P6) | 0.026 | 0.117 | -0.089 | 0.119 | 0.06 | 0 | -0.131 | 0.005 | -0.003 | -0.099 | -0.121 | 0.161 | 0.091 | 0.068 | -0.156 | -0.066 | 0.085 | 0.083 | -0.053 | -0.07
5 | SYF2 (UniProt O95926) | -0.042 | -0.054 | -0.052 | 0.05 | -0.054 | 0.069 | 0.023 | -0.097 | -0.024 | 0.122 | -0.063 | 0.056 | 0.411 (active) | -0.019 | 0.049 | 0.327 | 0.199 | 0.072 | 0.023 | 0.382 (active)
6 | SLC25A42 (UniProt Q86VD7) | 0.08 | 0.01 | 0.089 | 0.01 | -0.032 | -0.026 | 0.079 | -0.137 | -0.086 | 0.066 | 0.034 | 0.045 | -0.002 | 0.041 | 0.015 | 0.014 | -0.037 | -0.027 | -0.045 | 0.077
7 | SRSF11 (UniProt Q05519) | 0.05 | 0.191 | 0.06 | 0.054 | -0.049 | -0.003 | -0.026 | -0.003 | -0.129 | -0.196 | -0.116 | -0.014 | -0.416 (active) | 0.01 | -0.049 | -0.255 | -0.005 | -0.016 | -0.011 | 0.026
8 | SULT1A1 (UniProt P50225) | -0.003 | 0.009 | 0.109 | 0.381 | 0.375 (active) | 0.031 | 0.008 | 0.396 (active) | -0.111 | 0.012 | -0.077 | 0.044 | -0.099 | -0.029 | -0.104 | -0.104 | -0.056 | 0.001 | 0.014 | 0.048
9 | SNRPD3 (UniProt P62318) | -0.019 | -0.02 | -0.04 | -0.038 | 0.012 | 0.079 | -0.113 | -0.076 | 0.068 | -0.012 | 0.002 | -0.006 | 0.067 | -0.022 | 0.208 | 0.162 | 0.017 | 0.027 | -0.008 | 0.022
10 | STK39 (UniProt Q9UEW8) | 0.064 | 0.07 | 0.038 | -0.096 | 0.035 | 0.06 | 0.034 | 0.019 | 0.014 | -0.025 | 0.048 | -0.006 | -0.3 (active) | 0.022 | -0.09 | -0.124 | -0.018 | -0.02 | 0.013 | 0.007
11 | TBC1D10B (UniProt Q4KMP7) | -0.013 | 0.063 | -0.018 | 0.039 | -0.008 | 0.036 | -0.033 | -0.109 | -0.024 | -0.033 | -0.001 | 0.025 | -0.342 (active) | 0.009 | -0.006 | -0.027 | 0.021 | 0.063 | -0.015 | 0.057
12 | STAT6 (UniProt P42226) | 0.082 | 0.061 | 0.12 | 0.018 | 0.022 | -0.032 | 0.025 | -0.026 | -0.063 | 0.04 | -0.145 | 0.031 | -0.222 | 0.054 | -0.128 | -0.058 | 0.007 | 0.11 | 0.125 | -0.048
13 | SSB (UniProt P05455) | -0.05 | 0.045 | 0.013 | 0.028 | -0.043 | -0.014 | -0.056 | -0.169 | -0.151 | -0.03 | -0.006 | -0.038 | -0.209 | 0.017 | 0.001 | -0.038 | 0.011 | -0.005 | 0.071 | -0.474 (active)
